From PubChem BioAssay (EPA / NIEHS)
Results filed as inconclusive are left out. Activity calls are given as the source filed them. The calls were made as follows, unless noted: active = hit-call score of the fitted dose curve at least 0.9, where 1 is the maximum; inactive = score below 0.9.

Experiments:
[1] = target: CCAAT/enhancer-binding protein beta (Homo sapiens) (UniProt P17676); experiment: ATG_C_EBP_CIS: Attagene CIS-FACTORIAL HepG2 Assay for human CCAAT/Enhancer Binding Protein (C/EBP) beta (AID 2282927); conditions: HepG2 Attagene cis-factorial transcription factor reporter; actives raise or lower the signal
Chain of CCAAT/enhancer-binding protein beta (Homo sapiens) (P17676 whole entry, looked up): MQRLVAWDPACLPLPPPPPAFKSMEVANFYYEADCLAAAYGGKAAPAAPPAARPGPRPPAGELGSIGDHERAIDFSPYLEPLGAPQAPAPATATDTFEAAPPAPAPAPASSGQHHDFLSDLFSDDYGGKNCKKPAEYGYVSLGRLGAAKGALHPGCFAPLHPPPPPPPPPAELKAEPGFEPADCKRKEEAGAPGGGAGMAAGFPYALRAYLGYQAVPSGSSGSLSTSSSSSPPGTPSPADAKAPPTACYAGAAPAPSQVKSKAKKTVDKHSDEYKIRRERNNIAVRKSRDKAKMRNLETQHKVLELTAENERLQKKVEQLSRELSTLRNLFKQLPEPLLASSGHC
Procedure, shortened: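 Changes in reporter mRNA, rather than exogenous chimeric receptor activity, reflect native C/EBP signalling in transfected HepG2 cells dosed for 24 h; transcripts are detected by RT-PCR and capillary electrophoresis.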

[2] = target: Transcription factor E2F1 (Homo sapiens) (UniProt Q01094); experiment: ATG_E2F_CIS: Attagene CIS-FACTORIAL HepG2 Assay for human E2F Transcription Factor 1 (AID 2282935); conditions: HepG2 Attagene cis-reporter, E2F reporter RNA transcripts; actives raise or lower the signal
Chain of Transcription factor E2F1 (Homo sapiens) (Q01094 whole entry, looked up): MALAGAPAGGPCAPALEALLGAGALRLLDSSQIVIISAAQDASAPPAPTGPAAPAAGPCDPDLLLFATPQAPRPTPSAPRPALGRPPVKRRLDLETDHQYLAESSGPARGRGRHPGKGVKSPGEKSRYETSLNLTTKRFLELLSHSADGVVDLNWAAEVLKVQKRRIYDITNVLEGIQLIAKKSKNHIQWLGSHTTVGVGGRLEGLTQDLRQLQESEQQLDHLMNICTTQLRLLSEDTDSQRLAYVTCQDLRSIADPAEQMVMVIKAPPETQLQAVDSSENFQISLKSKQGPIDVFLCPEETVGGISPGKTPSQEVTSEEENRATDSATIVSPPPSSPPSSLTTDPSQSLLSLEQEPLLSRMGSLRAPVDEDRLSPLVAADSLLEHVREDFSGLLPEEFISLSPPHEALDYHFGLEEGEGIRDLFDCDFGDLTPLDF
Procedure, shortened: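 Fluorescent RT-PCR products, digested with HpaI for 2 h at 37 C, are separated by capillary electrophoresis. Source RNA comes from transfected HepG2 cultures treated for 24 h.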

[3] = target: Hypoxia-inducible factor 1-alpha (Homo sapiens) (UniProt Q16665); experiment: ATG_HIF1a_CIS: Attagene CIS-FACTORIAL HepG2 Assay for human Hypoxia Inducible Factor 1 (HIF1A) (AID 2282951); conditions: HepG2 Attagene cis-factorial HIF1a reporter transcription; actives raise or lower the signal
Chain of Hypoxia-inducible factor 1-alpha (Homo sapiens) (Q16665 whole entry, looked up): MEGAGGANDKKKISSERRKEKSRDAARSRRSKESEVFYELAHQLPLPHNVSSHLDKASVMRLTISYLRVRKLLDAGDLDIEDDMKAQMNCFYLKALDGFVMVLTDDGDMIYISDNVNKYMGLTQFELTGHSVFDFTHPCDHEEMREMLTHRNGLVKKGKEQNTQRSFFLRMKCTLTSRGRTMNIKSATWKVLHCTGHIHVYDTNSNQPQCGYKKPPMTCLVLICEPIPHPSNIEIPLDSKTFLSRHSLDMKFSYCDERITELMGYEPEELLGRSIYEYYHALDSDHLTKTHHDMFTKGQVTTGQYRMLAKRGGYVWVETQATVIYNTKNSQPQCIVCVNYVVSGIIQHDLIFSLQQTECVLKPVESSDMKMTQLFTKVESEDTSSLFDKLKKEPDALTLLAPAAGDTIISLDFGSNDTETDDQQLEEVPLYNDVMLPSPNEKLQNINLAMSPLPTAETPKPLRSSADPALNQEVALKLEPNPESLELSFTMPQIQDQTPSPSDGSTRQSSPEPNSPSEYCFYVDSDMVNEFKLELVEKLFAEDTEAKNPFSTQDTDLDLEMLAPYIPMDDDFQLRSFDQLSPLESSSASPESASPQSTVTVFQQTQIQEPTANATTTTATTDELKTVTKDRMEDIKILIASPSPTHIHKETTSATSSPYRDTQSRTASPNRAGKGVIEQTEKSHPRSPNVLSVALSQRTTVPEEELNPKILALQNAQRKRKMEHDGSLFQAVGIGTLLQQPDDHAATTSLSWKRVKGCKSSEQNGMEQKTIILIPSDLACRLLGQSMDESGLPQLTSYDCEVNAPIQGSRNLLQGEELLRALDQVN
Procedure, shortened: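 Cis-element reporter constructs were transiently transfected into HepG2 cells, which were treated for 24 h; reporter RNA was reverse-transcribed, amplified, labelled and resolved by capillary electrophoresis.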

[4] = target: Hepatocyte nuclear factor 6 (Homo sapiens) (UniProt Q9UBC0); experiment: ATG_HNF6_CIS: Attagene CIS-FACTORIAL HepG2 Assay for human Hepatocyte Nuclear Factor 6 (HNF6) (AID 2282952); conditions: HepG2 Attagene cis-factorial HNF6 reporter transcription; actives raise or lower the signal
Chain of Hepatocyte nuclear factor 6 (Homo sapiens) (Q9UBC0 whole entry, looked up, the tested form may be a part): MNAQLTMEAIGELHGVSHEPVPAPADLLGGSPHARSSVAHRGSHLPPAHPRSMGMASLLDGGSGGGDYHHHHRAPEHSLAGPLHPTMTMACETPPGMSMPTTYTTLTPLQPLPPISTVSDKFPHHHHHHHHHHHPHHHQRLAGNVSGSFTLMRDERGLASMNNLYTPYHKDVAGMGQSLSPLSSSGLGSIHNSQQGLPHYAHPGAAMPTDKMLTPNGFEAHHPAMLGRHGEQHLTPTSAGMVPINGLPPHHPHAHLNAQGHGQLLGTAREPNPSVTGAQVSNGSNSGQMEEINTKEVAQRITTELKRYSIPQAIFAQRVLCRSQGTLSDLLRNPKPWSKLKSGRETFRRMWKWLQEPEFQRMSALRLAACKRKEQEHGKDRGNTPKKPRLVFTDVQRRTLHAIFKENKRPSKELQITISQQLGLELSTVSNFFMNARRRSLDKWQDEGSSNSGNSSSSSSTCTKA
Procedure, shortened: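 Readout: fluorescent reporter-transcript fragments resolved by capillary electrophoresis after RT-PCR, reflecting endogenous factor activity in transfected HepG2. Exposure 24 h. Gain or loss of signal fitted bidirectionally against DMSO.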

[5] = target: Heat shock factor protein 1 (Homo sapiens) (UniProt Q00613); experiment: ATG_HSE_CIS: Attagene CIS-FACTORIAL HepG2 Assay for human Heat Shock Transcription Factor 1 (HSE) (AID 2282953); conditions: HepG2 HSE cis-reporter, Attagene RNA transcription; actives raise or lower the signal
Procedure, shortened: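 HepG2, transient MRTU transfection, cis-promoter reporters (endogenous TF activity). 24 h compound. RNA → oligo(dT) RT → PCR → 6-FAM primer extension → HpaI cut → CE. Bidirectional fit vs DMSO.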

[6] = target: Transcription factor Sp1 (Homo sapiens) (UniProt P08047); experiment: ATG_Sp1_CIS: Attagene CIS-FACTORIAL HepG2 Assay for human Specificity Protein 1 (Sp1) (AID 2282961); conditions: HepG2 Sp1 cis-reporter transcription, actives raise or lower the signal
Chain of Transcription factor Sp1 (Homo sapiens) (P08047 whole entry, looked up): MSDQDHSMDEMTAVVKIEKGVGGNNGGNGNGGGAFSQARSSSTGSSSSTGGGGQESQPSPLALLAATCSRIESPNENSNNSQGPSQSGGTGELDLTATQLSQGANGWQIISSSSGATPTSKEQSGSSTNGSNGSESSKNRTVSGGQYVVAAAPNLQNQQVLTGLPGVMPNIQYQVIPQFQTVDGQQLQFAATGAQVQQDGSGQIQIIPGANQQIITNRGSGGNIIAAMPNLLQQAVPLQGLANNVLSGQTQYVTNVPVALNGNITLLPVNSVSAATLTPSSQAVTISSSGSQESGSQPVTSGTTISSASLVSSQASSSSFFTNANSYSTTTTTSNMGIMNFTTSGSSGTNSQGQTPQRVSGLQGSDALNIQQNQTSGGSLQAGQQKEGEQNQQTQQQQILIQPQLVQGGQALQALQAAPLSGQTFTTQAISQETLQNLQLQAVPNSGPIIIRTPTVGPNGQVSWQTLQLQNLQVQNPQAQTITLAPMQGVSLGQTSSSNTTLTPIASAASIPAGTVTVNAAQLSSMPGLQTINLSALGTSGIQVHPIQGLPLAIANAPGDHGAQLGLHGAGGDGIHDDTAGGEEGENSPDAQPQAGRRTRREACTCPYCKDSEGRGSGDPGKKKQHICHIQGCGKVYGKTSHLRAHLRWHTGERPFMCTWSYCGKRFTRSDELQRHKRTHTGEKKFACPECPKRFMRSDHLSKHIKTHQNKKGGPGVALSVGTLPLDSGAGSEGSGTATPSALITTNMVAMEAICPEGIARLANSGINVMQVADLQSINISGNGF
Procedure, shortened: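 Chemicals are dosed onto HepG2 cells transfected with multiple cis-promoter reporter constructs, and after 24 h reporter RNA is reverse-transcribed, PCR-amplified and resolved by capillary electrophoresis for fluorescence quantitation; activity is scored up or down against DMSO.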

[7] = target: Signal transducer and activator of transcription 3 (Homo sapiens) (UniProt P40763); experiment: ATG_STAT3_CIS: Attagene CIS-FACTORIAL HepG2 Assay for human Signal Transducer and Activator of Transcription 3 (STAT3) (AID 2282963); conditions: HepG2, Attagene cis-factorial STAT3 reporter transcription; actives raise or lower the signal
Chain of Signal transducer and activator of transcription 3 (Homo sapiens) (P40763 whole entry, looked up): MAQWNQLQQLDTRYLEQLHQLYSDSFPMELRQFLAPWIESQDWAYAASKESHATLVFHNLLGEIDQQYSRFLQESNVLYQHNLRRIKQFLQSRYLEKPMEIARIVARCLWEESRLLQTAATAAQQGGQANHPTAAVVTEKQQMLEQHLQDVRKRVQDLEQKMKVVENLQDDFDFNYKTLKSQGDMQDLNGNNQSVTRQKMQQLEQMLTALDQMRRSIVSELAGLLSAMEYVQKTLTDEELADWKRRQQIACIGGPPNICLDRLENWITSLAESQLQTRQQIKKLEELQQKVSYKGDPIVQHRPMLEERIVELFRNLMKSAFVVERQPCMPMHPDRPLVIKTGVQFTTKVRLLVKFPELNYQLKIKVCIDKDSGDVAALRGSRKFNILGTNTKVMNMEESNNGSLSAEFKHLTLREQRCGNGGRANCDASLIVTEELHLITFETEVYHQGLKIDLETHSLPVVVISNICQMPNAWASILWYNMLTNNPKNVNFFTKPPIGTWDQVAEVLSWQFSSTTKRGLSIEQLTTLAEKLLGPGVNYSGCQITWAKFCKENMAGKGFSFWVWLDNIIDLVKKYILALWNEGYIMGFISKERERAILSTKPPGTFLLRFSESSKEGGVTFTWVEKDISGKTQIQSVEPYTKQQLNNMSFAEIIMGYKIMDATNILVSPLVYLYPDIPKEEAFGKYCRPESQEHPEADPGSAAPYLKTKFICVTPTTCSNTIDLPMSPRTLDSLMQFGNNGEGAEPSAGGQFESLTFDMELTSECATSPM
Procedure, shortened: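 Cis-factorial format: endogenous transcription factors in HepG2 drive transfected reporter units. After 24 h treatment, reporter RNA was reverse-transcribed, amplified, FAM-labelled and HpaI-digested before CE analysis; activity scored in both directions against DMSO.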

[8] = ATG_VDRE_CIS: Attagene CIS-FACTORIAL HepG2 Assay for human Vitamin D Receptor Element (VDRE) (AID 2282968); conditions: HepG2 VDRE cis-reporter transcription, actives raise or lower the signal
Procedure, shortened: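 Measures endogenous factor activity through cis-element-driven reporter transcripts in transiently transfected HepG2. Cells are treated 24 h; reporter mRNA is quantified by RT-PCR and capillary electrophoresis; fitting is bidirectional.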

[9] = target: X-box-binding protein 1 (Homo sapiens) (UniProt P17861); experiment: ATG_Xbp1_CIS: Attagene CIS-FACTORIAL HepG2 Assay for human X-box Binding Protein 1 (XBP1) (AID 2282972); conditions: HepG2 XBP1 cis-element reporter, Attagene multiplex; actives raise or lower the signal
Chain of X-box-binding protein 1 (Homo sapiens) (P17861 whole entry, looked up): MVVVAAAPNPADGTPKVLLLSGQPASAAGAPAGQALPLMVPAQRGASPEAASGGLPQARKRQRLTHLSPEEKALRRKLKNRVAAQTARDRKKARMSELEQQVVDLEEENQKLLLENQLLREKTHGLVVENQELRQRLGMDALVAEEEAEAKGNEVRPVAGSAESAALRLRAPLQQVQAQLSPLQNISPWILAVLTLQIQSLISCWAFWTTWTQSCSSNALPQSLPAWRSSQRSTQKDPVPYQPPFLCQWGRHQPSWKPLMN
Procedure, shortened: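 Reporter transcripts were quantified by RT-PCR with fluorescent primer extension and capillary electrophoresis after 24 h chemical exposure. Cells: transiently transfected HepG2 carrying cis-regulated reporter constructs; data fitted bidirectionally relative to DMSO.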

[10] = ATG_NFI_CIS: Attagene CIS-FACTORIAL HepG2 Assay for human Nuclear Factor I (NFI) (AID 2282989); conditions: HepG2 cis-regulatory reporter, NFI response element transcription; actives raise or lower the signal
Procedure, shortened: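 Transient MRTU transfection of HepG2 → 24 h chemical dosing → total RNA, oligo(dT) RT → PCR, 6-FAM primer extension, HpaI cut → capillary electrophoresis. Endpoint fitted bidirectionally relative to DMSO.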

[11] = target: Myc proto-oncogene protein (Homo sapiens) (UniProt P01106); experiment: ATG_Myc_CIS: Attagene CIS-FACTORIAL HepG2 Assay for human Myelocytomatosis (Myc) Proto-Oncogene Transcription Factor (AID 2282990); conditions: HepG2, Attagene cis-reporter transcription factor activity; actives raise or lower the signal
Chain of Myc proto-oncogene protein (Homo sapiens) (P01106 whole entry, looked up): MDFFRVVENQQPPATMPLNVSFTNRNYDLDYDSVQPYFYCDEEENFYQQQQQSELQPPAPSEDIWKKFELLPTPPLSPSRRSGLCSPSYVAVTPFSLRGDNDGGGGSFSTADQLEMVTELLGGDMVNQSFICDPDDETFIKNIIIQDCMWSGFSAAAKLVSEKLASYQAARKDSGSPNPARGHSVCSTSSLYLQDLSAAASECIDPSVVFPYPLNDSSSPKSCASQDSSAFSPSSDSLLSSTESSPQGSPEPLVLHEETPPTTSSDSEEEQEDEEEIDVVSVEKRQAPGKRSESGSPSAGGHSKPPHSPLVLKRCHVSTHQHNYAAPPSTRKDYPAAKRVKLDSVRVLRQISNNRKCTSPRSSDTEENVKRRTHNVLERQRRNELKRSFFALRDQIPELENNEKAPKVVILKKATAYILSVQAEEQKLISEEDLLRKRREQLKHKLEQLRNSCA
Procedure, shortened: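 Cells of the HepG2 human liver line bear multiple cis-driven reporter transcription units. Reporter mRNA after 24 h exposure is reverse-transcribed, amplified, labelled and resolved by capillary electrophoresis, with gain- or loss-of-signal fitting relative to DMSO.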

[12] = ATG_NRF2_ARE_CIS: Attagene CIS-FACTORIAL HepG2 Assay for human Nuclear Factor Erythroid 2 Related Factor 2 (NFR2) response to Antioxidant Response Elements (ARE) (AID 2282992); conditions: HepG2 Attagene ARE/NRF2 reporter, transcription factor activity; actives raise or lower the signal
Procedure, shortened: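 Endogenous transcription factor activity read out as reporter transcript levels (RT-PCR plus capillary electrophoresis, fluorescence) in transiently transfected HepG2 cells. Measured at 24 h after dosing; gain or loss of signal fitted versus DMSO.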

[13] = target: Cellular tumor antigen p53 (Homo sapiens) (UniProt P04637); experiment: ATG_p53_CIS: Attagene CIS-FACTORIAL HepG2 Assay for human p53 Transcription Factor (AID 2282994); conditions: HepG2 p53 cis-element reporter, Attagene mRNA; actives raise or lower the signal
Chain of Cellular tumor antigen p53 (Homo sapiens) (P04637 whole entry, looked up): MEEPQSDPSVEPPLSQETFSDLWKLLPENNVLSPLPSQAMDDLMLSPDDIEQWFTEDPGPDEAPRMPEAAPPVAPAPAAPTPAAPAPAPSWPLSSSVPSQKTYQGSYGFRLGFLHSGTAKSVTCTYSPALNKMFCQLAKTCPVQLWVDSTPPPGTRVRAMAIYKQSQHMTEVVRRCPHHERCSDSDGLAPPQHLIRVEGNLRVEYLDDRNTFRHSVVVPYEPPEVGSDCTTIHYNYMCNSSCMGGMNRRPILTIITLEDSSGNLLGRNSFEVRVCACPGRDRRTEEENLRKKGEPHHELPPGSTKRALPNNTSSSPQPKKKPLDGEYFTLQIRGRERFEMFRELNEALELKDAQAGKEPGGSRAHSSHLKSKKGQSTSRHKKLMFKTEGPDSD
Procedure, shortened: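 Endogenous p53 activity read in transiently transfected HepG2 from a cis-element-driven reporter transcript after 24 h exposure. RNA reverse-transcribed, PCR-amplified, fluorescently labelled and sized by capillary electrophoresis; gain or loss fitted against DMSO baseline.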

[14] = target: Cellular tumor antigen p53 (Homo sapiens) (UniProt P04637); experiment: TOX21_p53_BLA_p2_ratio: Tox21 HCT-116 p53 Agonism Beta-lactamase Assay, Ratio, Phase 2 (AID 2283592; active = hit-call score of the fitted dose curve at least 0.9, where 1 is the maximum)
Procedure, shortened: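 Readout: blue/green (460/530 nm) FRET emission ratio after 2 h CCF4-AM loading at room temperature, excitation 405 nm. HCT116 p53 bla cells, 16 h compound exposure at 37C, 5% CO2; agonist direction fitted against DMSO baseline.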

[15] = ATG_PXRE_CIS: Attagene CIS-FACTORIAL HepG2 Assay for human Pregnane X Receptor Element (PXRE) (AID 2282957); conditions: HepG2 Attagene CIS-FACTORIAL PXRE reporter, mRNA; actives raise or lower the signal
Procedure, shortened: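 Read-out: fluorescence of reporter-specific RT-PCR products resolved by capillary electrophoresis, fitted bidirectionally relative to DMSO. Human HepG2 liver cells carried transfected cis-promoter reporter units and were exposed to chemicals for 24 h.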

[16] = ATG_Sox_CIS: Attagene CIS-FACTORIAL HepG2 Assay for human SRY-box transcription factor (SOX) (AID 2282960); conditions: HepG2 Attagene cis-factorial SOX reporter, mRNA; actives raise or lower the signal
Procedure, shortened: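 Fluorescence-labelled cDNA fragments from reporter transcripts, sized by CE, give the signal. Cells: HepG2, transiently transfected with cis-regulated reporter units. Exposure 24 h; DMSO negative control; bidirectional curve fitting.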

[17] = ATG_M_06_TRANS: Attagene TRANS-FACTORIAL HepG2 Assay for M06 Transcription Factor (Internal Marker) (AID 2282983; active = hit-call score of the fitted dose curve at least 0.9, where 1 is the maximum); conditions: HepG2 Attagene TRANS M06 internal marker reporter
Procedure, shortened: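 Read-out: fluorescent reporter cDNA fragments resolved by capillary electrophoresis after RT-PCR and HpaI cut. Source cells were HepG2 carrying transfected multi-reporter GAL4 constructs, dosed 24 h. Increase over DMSO control analysed.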

[18] = target: Transcriptional activator Myb (Homo sapiens) (UniProt P10242); experiment: ATG_Myb_CIS: Attagene CIS-FACTORIAL HepG2 Assay for human Myeloblastosis (Myb) Proto-Oncogene Transcription Factor (AID 2282986); conditions: HepG2 Attagene CIS-FACTORIAL Myb reporter transcription; actives raise or lower the signal
Procedure, shortened: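 Using HepG2 liver cells bearing transiently transfected cis-promoter reporter constructs, the assay measures induction or loss of reporter mRNA after 24 hours of dosing. Detection used fluorescently labeled RT-PCR products separated by capillary electrophoresis.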

[19] = ATG_GATA_CIS: Attagene CIS-FACTORIAL HepG2 Assay for human GATA Binding Protein (AID 2282944); conditions: HepG2 GATA cis-element reporter, Attagene multiplex mRNA; actives raise or lower the signal
Procedure, shortened: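 Transient MRTU transfection, HepG2, 24 h compound exposure. Total RNA → oligo(dT) RT → PCR → 6-FAM primer extension → HpaI cut → CE. Bidirectional fit vs DMSO.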

[20] = ATG_TAL_CIS: Attagene CIS-FACTORIAL HepG2 Assay for human TAL Basal Promoter (AID 2282966); conditions: HepG2 Attagene cis-factorial TAL promoter reporter; actives raise or lower the signal;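 also: background control endpoint measuring basal TAL promoter reporter mRNA not a specific factor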
Procedure, shortened: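 HepG2, transient MRTU transfection, 24 h compound exposure; RNA → oligo(dT) RT → PCR → 6-FAM primer extension → HpaI digest → CE fluorescence. Bidirectional curve fit vs DMSO. Background-control readout.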

Measured: AC50

O=C(O)Cc1c[nH]c2ccccc12
active: [12] 74.1 µM
not listed: [15] | [16] | [17] | [18] | [19] | [20]
inactive: all other assays above

COC(=O)c1ccccc1
not listed: [19] | [20]
inactive: all other assays above

CC1=NN(c2cc(Cl)c(S(=O)(=O)O)cc2Cl)C(=O)C1N=Nc1ccc(S(=O)(=O)O)cc1 (stereo not given)
active: [15] 100 µM
not listed: [6] | [7] | [9] | [18] | [20]
inactive: all other assays above

O=C(C(=O)c1ccccc1)c1ccccc1
active: [15] 42.8 µM
not listed: [17] | [19]
inactive: all other assays above
